Laboratory results taken from PubChem BioAssay (EPA / NIEHS).
Results filed as inconclusive are left out. Calls of active or inactive are those of the source. How the source made its calls, unless noted: active means hit-call score of the fitted dose curve at least 0.9, where 1 is the maximum; inactive means score below 0.9.

Key:
[1] = CCTE_Shafer_MEA_dev_interburst_interval_mean: CCTE's Neural Network Formation Assay for Mean Interburst Interval, Shafer Lab (AID 2284046);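 further: well-mean interburst interval of bursting electrodes as AUC over four recording days; curve fitted for decrease in interburst interval relative to DMSO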
Method in brief: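 Recordings on days 5, 7, 9 and 12 give well-mean interburst interval across actively bursting electrodes, summarized as area under the curve. Cultures: rat cortical neurons, continuous exposure from day 0, compound renewed at feeds; decrease analyzed versus DMSO.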

[2] = CCTE_Shafer_MEA_dev_inter_network_spike_interval_mean: CCTE's Neural Network Formation Assay for Mean Inter-network Spike Interval, Shafer Lab (AID 2284047)
Method in brief: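 Primary rat cortical neurons on 16-electrode MEA wells, exposed from plating day 0 through DIV 12, compound renewed at DIV 5 and 9 media changes. Mean interval between network-spike peaks recorded DIV 5, 7, 9, 12; collapsed as trapezoidal AUC, fitted downward versus DMSO.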

[3] = CCTE_Shafer_MEA_dev_network_spike_peak: CCTE's Neural Network Formation Assay for Mean Number of Electrodes in Network Spike, Shafer Lab (AID 2284049)
Method in brief: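 Rat cortical primary culture, 1.5 x 10^5 cells/well, 48-well MEA (16 electrodes/well). Dosing day 0 through DIV 12, full media/compound exchange DIV 5, 9. AxIS adaptive spike detection; AUC over days 5/7/9/12; loss-of-signal vs DMSO.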

[4] = CCTE_Shafer_MEA_dev_spike_duration_mean: CCTE's Neural Network Formation Assay for Mean Spike Duration, Shafer Lab (AID 2284051);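 further: mean network spike duration pooled as area under curve over DIV 5 to 12 recordings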
Method in brief: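 Primary rat cortical neurons on 16-electrode MEA wells (PEI-coated, laminin in plating drop), exposed from plating through DIV 12 with compound renewed at DIV 5 and 9. Mean network-spike duration recorded DIV 5, 7, 9, 12; trapezoidal AUC across days, DMSO baseline.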

[5] = CCTE_Shafer_MEA_dev_network_spike_duration_std: CCTE's Neural Network Formation Assay for Standard Deviation of Network Spike Duration, Shafer Lab (AID 2284052);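 further: area under curve of spike duration SD across recording days 5 to 12; hits are decreases in network spike duration SD versus DMSO vehicle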
Method in brief: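 Primary rat cortical neurons on PEI-coated 16-electrode MEA wells, exposed from plating day 0 through day 12 with compound renewed at DIV 5 and 9. Network spike duration SD recorded on days 5, 7, 9, 12, collapsed as trapezoidal AUC; loss-of-signal fit versus DMSO.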

[6] = CCTE_Shafer_MEA_dev_per_network_spike_spike_number_mean: CCTE's Neural Network Formation Assay for Mean Number of Spikes in a Network Spike, Shafer Lab (AID 2284053)
Method in brief: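 Primary rat cortical neurons on 48-well, 16-electrode MEA plates were exposed from plating to DIV 12, with dosing renewed on DIV 5 and 9. Spikes per network spike (0.05 s peak window) were recorded on DIV 5, 7, 9 and 12 and collapsed as trapezoidal AUC versus DMSO.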

[7] = CCTE_Shafer_MEA_dev_per_network_spike_spike_percent: CCTE's Neural Network Formation Assay for Percent of Spikes in a Network Spike, Shafer Lab (AID 2284054)
Method in brief: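 Rat primary cortical cultures, 1.5 x 10^5 cells/well on MEA. Continuous compound exposure d0–12, medium/compound renewed DIV 5, 9. Network-spike spike % (0.05 s peak window), AUC over 4 recordings, DMSO baseline.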

[8] = CCTE_Shafer_MEA_dev_LDH: CCTE's Lactate Dehydrogenase Assay for Cytotoxicity in the Neural Network Formation Assay, Shafer Lab (AID 2284068; active means hit-call score of the fitted dose curve at least 0.9, where 1 is the maximum;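 further: exposure for twelve days from plating with re-dosing on DIV 5 and 9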)
Method in brief: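 Primary rat cortical neurons were plated on PEI/laminin MEA plates and exposed from day 0 for twelve days, with compound renewed at DIV 5 and 9. Cytotoxicity was determined by spectrophotometric LDH assay relative to DMSO.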

[9] = CCTE_Shafer_MEA_dev_mutual_information_norm: CCTE's Neural Network Formation Assay for Mutual Information Normalization, Shafer Lab (AID 2284091)
Method in brief: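 Developing rat cortical networks on 16-electrode MEA wells are treated throughout formation (DIV 0–12). Shared electrode information is recorded four times, converted to area-under-curve, and fitted for decreases against DMSO vehicle.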

[10] = CCTE_Shafer_MEA_dev_correlation_coefficient_mean: CCTE's Neural Network Formation Assay for Mean Correlation Coefficient, Shafer Lab (AID 2284093)
Method in brief: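 Spontaneous activity recorded on days 5, 7, 9 and 12 post-plating; pairwise spike correlations are averaged across active electrodes and collapsed to an area-under-curve. Rat cortical cultures are dosed from plating through 12 days, with compound renewed at media changes.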

[11] = read-out: Tumor necrosis factor receptor superfamily member 6 (Homo sapiens) (UniProt P25445); assay: LTEA_HepaRG_FAS: Life Technologies and Expression Analysis (LTEA) Assay for Fas cell surface death receptor (FAS) using HepaRG (AID 2283447); details: mRNA level, 48 h; actives raise or lower the signal
Method in brief: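 FAS transcript level was measured by TaqMan qRT-PCR against three housekeeping genes after 48 h chemical exposure. Cells were HepaRG, 0.5% DMSO vehicle, with a top concentration of 100 uM and half-log dilutions over eight points, in duplicate.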

[12] = read-out: Fatty acid synthase (Homo sapiens) (UniProt P49327); assay: LTEA_HepaRG_FASN: Life Technologies and Expression Analysis (LTEA) Assay for Fatty Acid Synthase (FASN) using HepaRG (AID 2283448); details: mRNA level, 48 h; actives raise or lower the signal
Method in brief: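 Differentiated human HepaRG cells were exposed for 48 h in serum-free induction medium to eight half-log concentrations up to 100 uM in 0.5% DMSO, in duplicate. FASN mRNA was quantified by TaqMan qRT-PCR, normalized to ACTB/GAPDH/POLR2A, and fitted bidirectionally against DMSO.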

[13] = read-out: Cyclin Dependent Kinase Inhibitor 1A (CDKN1A), CDKN1A (gene 1026); assay: LTEA_HepaRG_CDKN1A: Life Technologies and Expression Analysis (LTEA) Assay for Cyclin Dependent Kinase Inhibitor 1A (CDKN1A) using HepaRG (AID 2283450); details: mRNA level, 48 h; actives raise or lower the signal
Method in brief: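 Differentiated human HepaRG cells, pre-cultured 48 h, were exposed in duplicate for 48 h in serum-free induction medium to eight half-log concentrations up to 100 uM (0.5% DMSO). CDKN1A mRNA was measured by qRT-PCR, normalized to ACTB/GAPDH/POLR2A, bidirectionally fitted versus DMSO.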

[14] = read-out: Cyclin D1 (CCND1), CCND1 (gene 595); assay: LTEA_HepaRG_CCND1: Life Technologies and Expression Analysis (LTEA) Assay for Cyclin D1 (CCND1) using HepaRG (AID 2283451); details: mRNA level, 48 h; actives raise or lower the signal
Method in brief: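 Differentiated human HepaRG cells in serum-free induction medium were exposed 48 h to eight half-log concentrations up to 100 uM in 0.5% DMSO; mRNA quantified by TaqMan qRT-PCR, normalized to ACTB, GAPDH, POLR2A, fitted bidirectionally versus DMSO.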

[15] = read-out: catalase (CAT), CAT (gene 847); assay: LTEA_HepaRG_CAT: Life Technologies and Expression Analysis (LTEA) Assay for catalase (CAT) using HepaRG (AID 2283452); details: mRNA level, 48 h; actives raise or lower the signal
Method in brief: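 Expression of CAT was quantified by TaqMan qRT-PCR with ACTB/GAPDH/POLR2A normalization after 48 h chemical exposure of HepaRG. Eight-point half-log series, top 100 uM, in 0.5% DMSO; gain or loss fitted against vehicle.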

[16] = read-out: flavin-containing dimethylaniline monooxygenases 3 (FMO3), FMO3 (gene 2328); assay: LTEA_HepaRG_FMO3: Life Technologies and Expression Analysis (LTEA) Assay for flavin-containing dimethylaniline monooxygenases 3 (FMO3) using HepaRG (AID 2283453); details: mRNA level, 48 h; actives raise or lower the signal
Method in brief: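 HepaRG, 48 h exposure, 8-pt half-log series from 100 uM, 0.5% DMSO vehicle, duplicates; FMO3 transcript by Fluidigm TaqMan qRT-PCR, housekeeping-normalized; gain/loss fit vs DMSO.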

[17] = read-out: Cytochrome P450 (CYP1A1), CYP1A1 (gene 1543); assay: LTEA_HepaRG_CYP1A1: Life Technologies and Expression Analysis (LTEA) Assay for Cytochrome P450 (CYP1A1) using HepaRG (AID 2283454); details: mRNA level, 48 h; actives raise or lower the signal
Method in brief: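 Differentiated HepaRG cells in serum-free induction medium were exposed in duplicate for 48 h to eight half-log concentrations up to 100 uM in 0.5% DMSO. CYP1A1 mRNA was quantified by TaqMan qRT-PCR, normalized to ACTB, GAPDH and POLR2A.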

[18] = read-out: CFLAR gene, CFLAR (gene 8837); assay: LTEA_HepaRG_CFLAR: Life Technologies and Expression Analysis (LTEA) Assay for CFLAR gene using HepaRG (AID 2283455); details: mRNA level, 48 h; actives raise or lower the signal
Method in brief: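 HepaRG, 48 h exposure, 8-pt conc-response (100 uM top, half-log), 0.5% DMSO vehicle, duplicates. CFLAR expression by qRT-PCR; ACTB/GAPDH/POLR2A normalization; gain or loss fit vs DMSO baseline.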

[19] = read-out: Forkhead box O1 (FOXO1), FOXO1 (gene 2308); assay: LTEA_HepaRG_FOXO1: Life Technologies and Expression Analysis (LTEA) Assay for Forkhead box O1 (FOXO1) using HepaRG (AID 2283456); details: mRNA level, 48 h; actives raise or lower the signal
Method in brief: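 Readout is FOXO1 transcript level by multiplexed qRT-PCR against three housekeeping genes, curve-fitted in both directions relative to 0.5% DMSO vehicle. Human HepaRG cultures received chemicals for 48 h, up to 100 uM in half-log steps.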

[20] = read-out: growth arrest and DNA damage 45 (GADD45A), GADD45A (gene 1647); assay: LTEA_HepaRG_GADD45A: Life Technologies and Expression Analysis (LTEA) Assay for growth arrest and DNA damage 45 (GADD45A) using HepaRG (AID 2283458); details: mRNA level, 48 h; actives raise or lower the signal
Method in brief: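 Differentiated HepaRG cells were exposed in duplicate for 48 h in serum-free induction medium to 8-point half-log concentrations up to 100 uM in 0.5% DMSO. GADD45A mRNA was measured by TaqMan qRT-PCR, normalized to ACTB, GAPDH and POLR2A, with bidirectional fitting versus DMSO.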

Measured: AC50

Chain of Fatty acid synthase (Homo sapiens) (P49327 whole entry, looked up): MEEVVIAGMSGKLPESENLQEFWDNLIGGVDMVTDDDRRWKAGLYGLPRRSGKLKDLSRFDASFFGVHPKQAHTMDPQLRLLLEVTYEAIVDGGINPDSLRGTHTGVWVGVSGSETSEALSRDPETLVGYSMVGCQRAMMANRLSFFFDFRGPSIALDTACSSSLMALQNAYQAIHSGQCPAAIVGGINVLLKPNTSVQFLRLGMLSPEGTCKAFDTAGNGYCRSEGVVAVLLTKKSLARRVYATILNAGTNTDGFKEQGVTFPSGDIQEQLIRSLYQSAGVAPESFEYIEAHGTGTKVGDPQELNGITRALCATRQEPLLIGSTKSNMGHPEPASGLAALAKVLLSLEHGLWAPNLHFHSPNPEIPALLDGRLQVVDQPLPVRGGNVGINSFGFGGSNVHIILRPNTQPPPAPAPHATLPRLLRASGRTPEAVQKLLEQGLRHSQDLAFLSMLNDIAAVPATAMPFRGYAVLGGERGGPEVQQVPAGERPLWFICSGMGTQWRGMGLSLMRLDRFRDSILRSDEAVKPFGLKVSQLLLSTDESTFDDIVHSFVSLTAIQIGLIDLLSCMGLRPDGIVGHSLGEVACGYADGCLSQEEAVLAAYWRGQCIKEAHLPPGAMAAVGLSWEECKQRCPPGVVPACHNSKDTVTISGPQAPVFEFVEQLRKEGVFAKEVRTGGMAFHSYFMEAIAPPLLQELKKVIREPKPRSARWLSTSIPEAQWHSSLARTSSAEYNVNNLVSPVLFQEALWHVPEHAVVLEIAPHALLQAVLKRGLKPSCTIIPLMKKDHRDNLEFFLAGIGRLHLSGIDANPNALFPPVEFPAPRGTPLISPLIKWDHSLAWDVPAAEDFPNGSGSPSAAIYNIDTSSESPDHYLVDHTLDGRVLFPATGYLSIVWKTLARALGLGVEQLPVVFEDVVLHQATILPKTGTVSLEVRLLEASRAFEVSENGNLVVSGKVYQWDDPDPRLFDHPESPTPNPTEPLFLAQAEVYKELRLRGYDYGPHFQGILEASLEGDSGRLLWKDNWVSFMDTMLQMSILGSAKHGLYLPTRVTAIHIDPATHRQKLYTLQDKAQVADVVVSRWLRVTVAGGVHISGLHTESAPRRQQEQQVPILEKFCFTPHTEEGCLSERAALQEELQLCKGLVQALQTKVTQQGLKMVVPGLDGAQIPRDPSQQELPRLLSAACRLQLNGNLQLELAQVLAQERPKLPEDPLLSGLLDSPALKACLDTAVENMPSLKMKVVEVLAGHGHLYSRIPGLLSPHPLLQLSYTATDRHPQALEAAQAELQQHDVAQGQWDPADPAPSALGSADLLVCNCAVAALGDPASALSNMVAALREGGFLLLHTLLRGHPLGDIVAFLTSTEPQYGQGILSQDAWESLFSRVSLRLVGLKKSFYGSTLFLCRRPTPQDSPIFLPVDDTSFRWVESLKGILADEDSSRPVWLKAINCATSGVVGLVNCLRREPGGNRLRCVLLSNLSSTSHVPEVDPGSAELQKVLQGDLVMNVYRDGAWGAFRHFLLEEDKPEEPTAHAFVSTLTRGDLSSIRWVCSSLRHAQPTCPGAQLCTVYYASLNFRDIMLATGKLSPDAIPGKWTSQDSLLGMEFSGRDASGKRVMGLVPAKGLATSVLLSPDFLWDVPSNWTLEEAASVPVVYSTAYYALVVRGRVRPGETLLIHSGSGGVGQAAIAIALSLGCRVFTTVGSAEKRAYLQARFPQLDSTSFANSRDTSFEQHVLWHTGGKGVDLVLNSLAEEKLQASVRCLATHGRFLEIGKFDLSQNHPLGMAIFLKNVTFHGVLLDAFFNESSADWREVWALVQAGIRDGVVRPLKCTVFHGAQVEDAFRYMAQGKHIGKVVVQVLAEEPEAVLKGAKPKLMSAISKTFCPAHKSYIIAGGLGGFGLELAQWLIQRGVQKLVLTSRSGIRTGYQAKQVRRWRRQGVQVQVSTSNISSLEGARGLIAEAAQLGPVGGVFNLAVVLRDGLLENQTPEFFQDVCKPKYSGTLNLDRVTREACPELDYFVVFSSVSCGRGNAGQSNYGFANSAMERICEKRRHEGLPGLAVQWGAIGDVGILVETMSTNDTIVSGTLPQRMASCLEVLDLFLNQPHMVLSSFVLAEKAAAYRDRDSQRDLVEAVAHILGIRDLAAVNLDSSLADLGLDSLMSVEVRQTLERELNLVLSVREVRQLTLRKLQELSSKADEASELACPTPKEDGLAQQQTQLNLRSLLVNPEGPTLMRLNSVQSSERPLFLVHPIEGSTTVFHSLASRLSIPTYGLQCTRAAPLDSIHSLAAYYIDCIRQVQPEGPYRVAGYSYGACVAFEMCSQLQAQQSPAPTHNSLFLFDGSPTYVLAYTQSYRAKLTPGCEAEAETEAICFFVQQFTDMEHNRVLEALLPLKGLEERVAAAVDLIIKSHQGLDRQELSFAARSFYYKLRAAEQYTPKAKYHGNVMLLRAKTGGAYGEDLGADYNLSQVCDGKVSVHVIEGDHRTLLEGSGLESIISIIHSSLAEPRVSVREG

CC1CCCC1.[C-]#[O+].[C-]#[O+].[C-]#[O+].[Mn]
inactive: [1] | [2] | [3] | [4] | [5] | [6] | [7] | [8] | [9] | [10]

O=C(CCl)c1ccccc1
inactive: [11] | [12] | [13] | [14] | [15] | [16] | [17] | [18] | [19] | [20]

O=[N+]([O-])c1ccc(Cl)cc1
inactive: [11] | [12] | [13] | [14] | [15] | [16] | [18] | [19] | [20]
active: [17] 37.8 µM

CNC(=N[N+](=O)[O-])NCC1CCOC1 (stereo not given)
inactive: [1] | [2] | [3] | [4] | [5] | [6] | [7] | [8] | [9] | [10]

N#CCCCCC#N
inactive: [11] | [12] | [13] | [14] | [15] | [16] | [17] | [18] | [19] | [20]

CC(C)CCCCCCCOP(=O)(Oc1ccccc1)Oc1ccccc1
inactive: [1] | [2] | [3] | [4] | [5] | [6] | [7] | [8] | [9] | [10]
